# Data from PubChem BioAssay (NCATS).
# Inconclusive results are not listed. Calls of active or inactive are those of the source. Calls come from the whole dose curve; as a rule, active = well fitted cell-killing curve with a large enough effect; inconclusive = small, poorly fitted or top-dose-only effect, or effect the other way; inactive = flat fitted curve, though single readings scatter.
# Tested on: Tov-21-G
# Assay: Primary qHTS to identify gynecologic anti-cancer compounds using libraries of approved drugs and bioactive compounds (AID 1345084); note: nearly all actives have a fitted effect of over 55% in size
# Settings: Gynecologic cancer cell panel viability, ATPlite luminescence, 48 h; series mostly up to 57.5 µM; activity change, negative = cytotoxicity: at the top concentration
# Method in brief: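 48 h compound exposure at 37 C, 5% CO2; five-point qHTS. ATPlite luminescence readout of cell ATP.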
# % is set by controls: 0 for no effect and ±100 for the full control effect; potency is the fitted concentration of half-maximal effect.
SMILES,Potency,"activity change, negative = cytotoxicity"
Cc1ccc(C(=O)Nc2cccc(C(F)(F)F)c2)cc1-c1ccc2nc(NCCN3CCOCC3)ncc2c1,14.1 µM (active),
Cc1ccc(CN2CCNCC2)cc1NC(=O)CNc1ccc(F)c(F)c1,,15.3% (inactive)
CNC(=O)c1ccc(-c2cnc3ncc(Cc4ccc5ncccc5c4)n3n2)cc1F,,4.46% (inactive)
CCOc1ccccc1OCCNC(C)Cc1ccc(OC)c(S(N)(=O)=O)c1 (configuration not stated),,-1.6% (inactive)
N#Cc1c(O)c2c(-c3ccc(-c4ccccc4O)cc3)csc2[nH]c1=O,,0.224% (inactive)
CN(C1CCc2c(c3ccccc3n2CC(=O)O)C1)S(=O)(=O)c1ccc(F)cc1 (configuration not stated),inactive,
CCCn1c(=O)c2[nH]c(-c3cnn(Cc4cccc(C(F)(F)F)c4)c3)nc2n(CC)c1=O,,20.3% (inactive)
O=C(O)Cn1nnc(-c2cc(N3CCC(Oc4cc(F)ccc4Br)CC3)no2)n1,,7.39% (inactive)
COc1ccc2c(c1)CC[C@@H](CN(C)CC(=O)O)[C@H]2c1ccccc1,,-0.679% (inactive)
CC(C)(C)c1cc(NC(=O)Nc2ccc(-c3cn4c(n3)sc3cc(OCCN5CCOCC5)ccc34)cc2)no1,,-1.85% (inactive)
Cc1c(CN2CCN(S(C)(=O)=O)CC2)sc2c(N3CCOCC3)nc(-c3cnc(N)nc3)nc12,2 µM (active),
COc1ccc(-c2cc3c(C)nc(N)nc3n(C3CCC(OCCO)CC3)c2=O)cn1 (configuration not stated),6.31 µM (active),
Cc1ccc(NC(=O)C2(c3ccc4c(c3)OC(F)(F)O4)CC2)nc1-c1cccc(C(=O)O)c1,,1.88% (inactive)
CC(O)C1C(=O)N2C(C(=O)O)=C(SC3CNC(C(=O)N(C)C)C3)C(C)C12 (configuration not stated),,6.1% (inactive)
COc1cc(Nc2ncc(F)c(Nc3ccc4c(n3)N(COP(=O)(O)O)C(=O)C(C)(C)O4)n2)cc(OC)c1OC,14.1 µM (active),
O=C(c1cncc(Br)c1)N1CCC(N2CCCC2)CC1,,0.246% (inactive)

SMILES,Potency,"activity change, negative = cytotoxicity"
CCNC(=O)Nc1ccc2ncc(Nc3ccc(C)cc3)nc2n1,,4.04% (inactive)
Cc1nc(N)ncc1-c1nc(N2CCOCC2)c2sc(C(C)(C)O)cc2n1,7.94 µM (active),
COC(=O)Nc1ccc(-c2nc(N3CCOCC3)c3cnn(C4CCN(Cc5cccnc5)CC4)c3n2)cc1,2.82 µM (active),
Cc1c(Cn2c(C)nc3c(C(=O)O)cc(N4CCOCC4)cc32)cccc1C(F)(F)F,,8.55% (inactive)
CCCCCCCCCC(=O)N[C@@H](Cc1c[nH]c2ccccc12)C(=O)N[C@H](CC(N)=O)C(=O)N[C@@H](CC(=O)O)C(=O)N[C@@H]1C(=O)NCC(=O)N[C@@H](CCCN)C(=O)N[C@@H](CC(=O)O)C(=O)N[C@H](C)C(=O)N[C@@H](CC(=O)O)C(=O)NCC(=O)N[C@H](CO)C(=O)N[C@@H]([C@@H](C)CC(=O)O)C(=O)N[C@@H](CC(=O)c2ccccc2N)C(=O)O[C@@H]1C,,-1.16% [at 25.3 µM] (inactive)
CCCCCN(CCC12CC3CC(CC(C3)C1)C2)C(=O)NCCCc1ccncc1,,1.76% (inactive)
O=C1CCC[C@@H]2[C@H]3CCC[N+]4([O-])CCC[C@@H](CN12)[C@@H]34 (some centres not stated),,1.79% (inactive)
Clc1cccc(-n2nnnc2NCc2ccccc2Oc2ccccn2)c1Cl,,0.675% (inactive)
CCCNC(=O)Nc1ccc(Oc2ncnc3cc(OC)c(OC)cc23)cc1Cl,,0.0802% (inactive)
CNC(=O)c1ccc(N2C(=S)N(c3cnc(C#N)c(C(F)(F)F)c3)C(=O)C23CCC3)cc1F,,1.24% (inactive)
C[C@]12CC[C@H](O)CC1=CCC1C2CC[C@]2(C)C(n3cnc4ccccc43)=CCC12 (some centres not stated),,7.45% (inactive)
Clc1cccc(-c2nnnn2Cc2cccnc2)c1Cl,,3.96% (inactive)
CC(=O)c1c(C)c2cnc(Nc3ccc(N4CCNCC4)cn3)nc2n(C2CCCC2)c1=O,,-13.1% [at 6.55 µM] (inactive)
OCc1ccc(-c2ccc(-c3ccc(CO)s3)o2)s1,,-20.6% [at 25.3 µM] (inactive)
CC(C)c1noc(N2CCC(COc3ccc(-c4ccc(S(C)(=O)=O)cc4)nc3)CC2)n1,,0.606% (inactive)
COc1cc2c(Oc3ccc(NC(=O)C4(C(=O)Nc5ccc(F)cc5)CC4)cc3F)ccnc2cc1OCCCN1CCOCC1,15.8 µM (active),
